{
  "source": "PubChem BioAssay AID588342",
  "about": "(National Center for Advancing Translational Sciences (NCATS), 2011)",
  "note": "Among all 360,000 compounds or so, about 25,000 (6.9%) were called active. A call without a number means that no potency is given here. Roughly 9% stayed inconclusive and do not appear here. This is one part of a sample in which actives are shown more often than they occur. The call rests on the fitted dose curve; in most records, active means well fitted inhibition curve with a large enough effect; inconclusive means small, poorly fitted or top-dose-only effect; inactive means flat fitted curve, though single readings scatter. Potency means the concentration at half of the fitted maximal effect.",
  "data": [
    {"target": "Luciferin 4-monooxygenase (Photinus pyralis) (UniProt P08659)", "sequence (P08659 whole entry, looked up)": "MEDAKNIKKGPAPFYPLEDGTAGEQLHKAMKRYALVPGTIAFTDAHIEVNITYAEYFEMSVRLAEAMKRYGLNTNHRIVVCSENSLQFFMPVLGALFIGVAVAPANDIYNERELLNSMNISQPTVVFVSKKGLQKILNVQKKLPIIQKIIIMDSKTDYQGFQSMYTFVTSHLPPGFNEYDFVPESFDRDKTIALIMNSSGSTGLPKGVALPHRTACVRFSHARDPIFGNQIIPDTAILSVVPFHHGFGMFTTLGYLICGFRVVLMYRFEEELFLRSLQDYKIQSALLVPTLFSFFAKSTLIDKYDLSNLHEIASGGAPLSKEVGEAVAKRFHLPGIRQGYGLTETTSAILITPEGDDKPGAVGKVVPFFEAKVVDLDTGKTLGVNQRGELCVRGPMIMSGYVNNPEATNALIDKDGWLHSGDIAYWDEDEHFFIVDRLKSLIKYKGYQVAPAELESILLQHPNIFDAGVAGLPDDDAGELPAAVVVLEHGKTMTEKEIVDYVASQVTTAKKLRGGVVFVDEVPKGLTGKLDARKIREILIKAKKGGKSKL", "assay": "qHTS profiling assay for firefly luciferase inhibitor/activator using purifed enzyme and Km concentrations of substrates (counterscreen for miR-21 project); further: nearly all actives have a fitted effect of over 55% in size", "details": "purified FLuc, luminescence inhibition; series mostly up to 57.5 µM", "in_short": "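Biochemical qHTS of compounds, final roughly 60 µM downward over six points, against 10 nM purified firefly luciferase using Km concentrations of substrates (10 uM D-luciferin, 10 uM ATP) in Tris acetate pH 7.5 buffer; luminescence output.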", "values": [
      {"smiles": "O=C(NCc1ccco1)c1cccn2c(=O)c3c4c(sc3nc12)CCCC4", "Potency": "inactive"},
      {"smiles": "CCN(c1cccc(C)c1)S(=O)(=O)c1ccc(-c2coc(C)n2)cc1", "Potency": "inactive"},
      {"smiles": "CN(C(=O)COc1ncnc2c1cnn2-c1ccccc1)C1CCCCC1", "Potency": "inactive"},
      {"smiles": "CC1CCCN(c2ccc(C(=O)NCCc3ccccc3)cn2)C1", "note": "(stereo not given)", "Potency": "7.57 µM (active)"},
      {"smiles": "C/C(N)=C(/C#N)C(=O)COC(=O)c1cc(-c2ccc(C)cc2)nc2ccccc12", "Potency": "9.53 µM (active)"},
      {"smiles": "CN(C)c1ccc(/C=N/NC(=O)c2ccc(Cn3cc(Br)cn3)o2)cc1", "Potency": "9.53 µM (active)"},
      {"smiles": "COc1cc(-c2nn3c(-c4cccc(C)c4)nnc3s2)cc(OC)c1OC", "Potency": "inactive"},
      {"smiles": "CC(C)c1ccc(NC(=O)c2cc(S(=O)(=O)N3CCc4ccccc4C3)ccc2F)cc1", "Potency": "inactive"},
      {"smiles": "CC(=O)Nc1ccc(C(=O)Nc2nc(-c3cc(C)n(Cc4ccccc4)c3C)cs2)cc1", "Potency": "inactive"},
      {"smiles": "COc1ccc(CNC(=O)COCc2cc(-c3cccs3)on2)cc1OC", "Potency": "inactive"},
      {"smiles": "Cc1ccc(NC(=O)CN(C)C(=O)c2cccc(S(=O)(=O)N3CCCC3)c2)cc1", "Potency": "inactive"},
      {"smiles": "O=C(CSc1nnc(-c2ccccc2O)o1)NC1CCCCC1", "Potency": "inactive"},
      {"smiles": "Cc1ccc(N/C=C/C(=O)c2ccccc2)cc1C", "Potency": "0.151 µM (active)"},
      {"smiles": "Cc1ccccc1CSc1nc2c([nH]c3ccccc32)c(=O)n1C", "Potency": "inactive"},
      {"smiles": "Cc1onc(-c2ccccc2)c1C(=O)Nc1ccccc1C#N", "Potency": "inactive"},
      {"smiles": "COc1ccc(CCNC(=O)C(=O)NCC(c2ccco2)S(=O)(=O)c2cccs2)cc1OC", "note": "(stereo not given)", "Potency": "inactive"},
      {"smiles": "Brc1ccc(-c2nnc(-c3ccccc3)o2)o1", "Potency": "6.01 µM (active)"},
      {"smiles": "CCOC(=O)[C@H]1[C@H]2COc3ccc(C)cc3[C@@H]2N2C(=O)CN(Cc3ccc(F)cc3)C(=O)[C@@]12C", "Potency": "inactive"},
      {"smiles": "CC1CCCC(C)N1C(=O)CN1CCN(c2nc(-c3ccc(F)cc3)cs2)CC1", "note": "(stereo not given)", "Potency": "inactive"},
      {"smiles": "Cc1cccc(NC(=O)CSc2nc(-c3ccco3)cc(C(F)(F)F)n2)c1C", "Potency": "inactive"},
      {"smiles": "CC(C)CC(=O)NCC(c1ccc2c(c1)OCO2)N1CCN(c2ccc(F)cc2)CC1", "note": "(stereo not given)", "Potency": "inactive"},
      {"smiles": "Cc1ccc2sc(N(Cc3cccnc3)C(=O)C3COc4ccccc4O3)nc2c1C", "note": "(stereo not given)", "Potency": "inactive"},
      {"smiles": "O=S(=O)(Nc1ccccc1Br)c1cccs1", "Potency": "inactive"},
      {"smiles": "COc1ccc(Br)cc1CNC(=O)c1cc(=O)[nH]c2ccc(S(=O)(=O)N3CCCC3)cc12", "Potency": "inactive"},
      {"smiles": "COc1ccc(C(=O)CSc2nnc(NC(=O)C3CC(=O)N(c4cccc(OC)c4)C3)s2)cc1", "note": "(stereo not given)", "Potency": "inactive"},
      {"smiles": "COc1ccc(C(=O)Nc2nncs2)c(OC)c1", "Potency": "8.49 µM (active)"},
      {"smiles": "COc1ccc(C(=O)Cc2cnn(-c3ccccc3)c2)c(O)c1", "Potency": "3.38 µM (active)"},
      {"smiles": "CCCCSc1ncnc2c1sc1nc(N3CCOCC3)c3c(c12)CCCC3", "Potency": "inactive"},
      {"smiles": "Cc1n[nH]c(=O)nc1N/N=C/c1cccs1", "Potency": "inactive"},
      {"smiles": "COc1ccc(NC(=O)CCCN2C(=O)CCn3nc(-c4cn(C)c5ccccc45)cc32)cc1OC", "Potency": "inactive"},
      {"smiles": "COc1cc(NC(=O)Cn2c(=O)n(Cc3ccco3)c(=O)c3oc4ccccc4c32)cc(OC)c1", "Potency": "inactive"},
      {"smiles": "O=C(N/N=C/c1ccc(OCC2COCCO2)cc1)c1ccc(Br)cc1", "note": "(stereo not given)", "Potency": "inactive"},
      {"smiles": "CCOc1ccc(CCNC(=O)c2csc3c2CCCCC3)cc1", "Potency": "inactive"},
      {"smiles": "CC(C)OCCCNc1ncnc2c1[nH]c1ccc(F)cc12", "Potency": "15.1 µM (active)"},
      {"smiles": "Cc1ccc(Cl)cc1N1CCN(C(=O)c2cn(C)c3ccc(S(=O)(=O)N(C)C4CCCCC4)cc3c2=O)CC1", "Potency": "inactive"},
      {"smiles": "CCCCN(C(=O)c1nn(C)c(=O)c2ccccc12)c1c(N)n(CCC)c(=O)[nH]c1=O", "Potency": "inactive"},
      {"smiles": "CCCc1nnc(NC(=O)CCC(=O)NC2CC2)s1", "Potency": "inactive"},
      {"smiles": "CCC(=O)Nc1c(C(=O)N2CCN(c3ccc(F)cc3)CC2)oc2ccccc12", "Potency": "inactive"},
      {"smiles": "COc1cc2ccccc2cc1C(=O)Nc1ccc(NC(=O)c2cccs2)cc1", "Potency": "inactive"},
      {"smiles": "CCn1c(C)c(C)c2cc(C(=O)NCCc3cc(OC)ccc3OC)ccc21", "Potency": "inactive"},
      {"smiles": "CCOc1ccc(NC(=O)c2ccccc2NS(C)(=O)=O)cc1", "Potency": "10.7 µM (active)"},
      {"smiles": "O=C(Nc1ccc(Cl)cc1)Nc1nnc(/C=C/c2ccccc2)s1", "Potency": "inactive"},
      {"smiles": "COc1ccccc1C(=O)NCCn1cc(SCc2ccccc2Cl)c2ccccc21", "Potency": "inactive"},
      {"smiles": "CCOC(=O)NC(=O)/C(C#N)=C\\c1ccccc1", "Potency": "inactive"},
      {"smiles": "O=C(Cc1cccs1)Nc1nnc(C2CC2)s1", "Potency": "inactive"},
      {"smiles": "Cc1ccccc1Cn1nc(C)c(NC(=O)c2cc(-c3ccc(F)cc3)on2)c1C", "Potency": "inactive"},
      {"smiles": "Cc1ccc(C(=O)Nc2ccc(OCc3cc(=O)n4c(C)csc4n3)cc2)cc1", "Potency": "inactive"},
      {"smiles": "O=C(COC(=O)/C=C/c1cn(-c2ccccc2)nc1-c1cccnc1)Nc1ccc(Cl)cc1Cl", "Potency": "inactive"},
      {"smiles": "CCc1ccc2ncc3c(-c4ccc(C)cc4)nn(CC(=O)NCc4ccccc4)c3c2c1", "Potency": "inactive"},
      {"smiles": "Cc1ccc(Cl)cc1NC(=O)/C(C#N)=C\\c1cn(Cc2ccc(F)cc2)c2ccccc12", "Potency": "inactive"},
      {"smiles": "COC(=O)c1c(C)[nH]c(C(=O)NCCc2ccc(S(N)(=O)=O)cc2)c1C", "Potency": "inactive"},
      {"smiles": "Cc1ccc2nc(COc3cccc(NC(=O)c4ccccc4Cl)c3)cc(=O)n2c1", "Potency": "10.7 µM (active)"},
      {"smiles": "COc1cc(CO)ccc1OCC(=O)Nc1cccc2ccccc12", "Potency": "10.7 µM (active)"},
      {"smiles": "O=C(NCC#CCSc1nnc(-c2cccc3ccccc23)o1)c1cccs1", "Potency": "inactive"},
      {"smiles": "COc1ccc(OC)c(NC(=O)C2CCN(S(=O)(=O)c3ccc(C)cc3)CC2)c1", "Potency": "inactive"},
      {"smiles": "O=C(CCc1nc(-c2ccccc2)no1)Nc1cccc(C(=O)NC2CC2)c1", "Potency": "inactive"},
      {"smiles": "CCCCN(Cc1ccccc1)C(=O)C1CCN(Cc2sccc2C)CC1", "Potency": "inactive"},
      {"smiles": "COc1ccc2oc(N)c(C=O)c(=O)c2c1", "Potency": "inactive"},
      {"smiles": "C=CCn1c(SCc2c(C(=O)OC)sc(N)c2C(=O)OC)nnc1-c1ccc(Cl)cc1", "Potency": "inactive"},
      {"smiles": "N/C(=N\\OC(=O)c1ccc2c(c1)OCO2)c1ccc(Br)cc1", "Potency": "1.69 µM (active)"},
      {"smiles": "Cc1cc(C)nc(Nc2ncn[nH]2)n1", "Potency": "inactive"},
      {"smiles": "CCOC(=O)C1CCCN(C(=O)Cn2ncc3c(C)n(Cc4ccc(F)cc4)c(C)c3c2=O)C1", "note": "(stereo not given)", "Potency": "inactive"},
      {"smiles": "CC(C)CCNC(=O)CC1C(=O)N(Cc2ccccc2)C(C)c2nc3ccccc3n21", "note": "(stereo not given)", "Potency": "inactive"},
      {"smiles": "O=C(N/N=C/c1ccc([N+](=O)[O-])cc1)c1c[nH]c2ccccc12", "Potency": "inactive"},
      {"smiles": "O=S1(=O)CCC(NC(=S)SCc2ccccc2Br)C1", "note": "(stereo not given)", "Potency": "inactive"}
    ]}
  ]
}
